HP1b binding inh – HTS for Inhibitors of HP1-beta Chromodomain Interactions with Methylated Histone Tails; Chromobox protein homolog 1 (Homo sapiens), P83916; AlphaScreen HP1-beta / biotin-H3K9me3 peptide binding; Potency, µM (highest dose often 114 µM), inactives show top-dose activity change, negative = inhibition, usual class: inhibitors; hit rate 0.56% among 390,000; AID 540317, 2011; further: potency means the concentration at half of the fitted maximal effect; nearly all actives have a fitted effect of over 70% in size
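AlphaScreen: HP1-beta (50 nM) preformed 30 min with biotin-H3(1-18)K9me3 peptide (50 nM) in PBS pH 7.4, 0.01% Tween-20. Compound added for 30 min at RT, then streptavidin donor/nickel chelate acceptor beads (10 ug/mL) for 30 min.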
Six1-Eya2 blk – qHTS Assay for Inhibitors of the Six1/Eya2 Interaction; Homeobox protein SIX1 (Homo sapiens) + Protein phosphatase EYA2 (Homo sapiens), …; AlphaScreen GST-Six1/His-Eya2 binding, biochemical; active compounds read low; activity change, % (no concentration beside the values); hit rate 0.56% among 360,000; AID 651725, 2012; in the data active means activity change below about -65%; inconclusive means mostly about -30% to -63%; further: on the % scale 0 is the no-effect control and ±100 the full control effect
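AlphaScreen with GST-Six1 and His-Eya2 (5X mix: 250 nM and 500 nM), glutathione donor and nickel acceptor beads; buffer 50 mM Tris pH 8.0, 300 mM NaCl, 1 mM TCEP; 1 h at 37 C in the dark.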
BAZ2B inh – qHTS Assay for Inhibitors of BAZ2B; Bromodomain adjacent to zinc finger domain protein 2B (Homo sapiens), Q9UIF8; AlphaScreen BAZ2B-H3K14Ac peptide displacement; Potency, µM (series often up to 114 µM), for inactives: at the top dose activity change, negative = inhibition, usual class: inhibitors; hit rate 4.4% among 360,000; AID 504333, 2011; further: potency means the concentration at half of the fitted maximal effect; on the % scale 0 is the no-effect control and ±100 the full control effect; nearly all actives have a fitted effect of over 60% in size
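Complex of BAZ2B and biotin-H3K14Ac (50 nM apiece) forms over 30 min at RT, then faces library compounds up to 110 uM for another 30 min; AlphaScreen beads added, 20 min dark incubation, luminescence read.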
TDP1 block – qHTS Assay for Inhibitors of Tyrosyl-DNA Phosphodiesterase (TDP1) | Tyrosyl-DNA phosphodiesterase 1 (Homo sapiens), Q9NUW8 | recombinant TDP1, AlphaScreen DNA substrate cleavage | Potency, µM (top dose mostly 130 µM), for inactives: at the highest dose activity change, negative = inhibition, hits mostly inhibitors | hit rate 0.28% among 350,000 | AID 485290, 2010; further: potency means the concentration at half of the fitted maximal effect; on the % scale 0 is the no-effect control and ±100 the full control effect; nearly all actives have a fitted effect of over 40% in size
Target sequence (Q9NUW8 whole entry, looked up): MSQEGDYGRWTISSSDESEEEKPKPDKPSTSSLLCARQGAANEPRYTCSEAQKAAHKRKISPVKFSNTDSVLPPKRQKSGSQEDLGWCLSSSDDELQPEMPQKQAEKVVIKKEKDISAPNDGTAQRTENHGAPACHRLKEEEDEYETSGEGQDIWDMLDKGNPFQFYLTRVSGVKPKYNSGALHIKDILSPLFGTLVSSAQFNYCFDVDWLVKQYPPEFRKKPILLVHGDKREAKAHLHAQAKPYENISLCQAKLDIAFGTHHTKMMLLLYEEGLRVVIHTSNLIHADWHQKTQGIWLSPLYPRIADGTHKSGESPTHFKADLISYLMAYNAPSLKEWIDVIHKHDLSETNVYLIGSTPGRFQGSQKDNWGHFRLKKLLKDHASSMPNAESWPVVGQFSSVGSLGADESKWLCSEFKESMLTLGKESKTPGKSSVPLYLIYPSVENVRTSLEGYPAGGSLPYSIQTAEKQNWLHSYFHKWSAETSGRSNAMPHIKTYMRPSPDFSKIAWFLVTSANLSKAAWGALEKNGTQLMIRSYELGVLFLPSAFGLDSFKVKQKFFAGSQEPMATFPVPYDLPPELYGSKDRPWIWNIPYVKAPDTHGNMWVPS
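Recombinant human Tdp1 (E. coli-expressed, 1 nM final) preincubated with compounds 15 min at room temperature, then 5'-biotin/3'-phosphotyrosine-FITC DNA substrate (15 nM final) added for 5 min. AlphaScreen beads (10 ug/ml final) added 10 min; cleavage lowers signal.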
CtBP-E1A inh – qHTS Assay for Inhibitors of the CtBP/E1A Interaction; AlphaScreen GST-E1A/His-CtBP binding, 1536-well; active compounds read low; activity change, % (test concentration not listed); hit rate 0.49% among 340,000; in the data active means activity change below about -65%; inconclusive means mostly about -30% to -63%; further: on the % scale 0 is the no-effect control and ±100 the full control effect
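Protein mix (5X: 125 nM each GST-E1A, His-CtBP) was incubated with pinned compound 2 h at 37 deg C in dark, in 50 mM Tris pH 8.0 buffer with 300 mM NaCl. Glutathione donor and nickel acceptor beads followed; AlphaScreen signal read after 1 h.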
JMJD2A Tudor – qHTS Assay for Inhibitors of JMJD2A-Tudor Domain; Lysine-specific demethylase 4A (Homo sapiens), O75164; AlphaScreen JMJD2A-Tudor / H3K4me3 peptide binding; Potency, µM (highest dose often 114 µM), for the others: top-dose activity change, negative = inhibition, actives largely listed as inhibitors; hit rate 4.4% among 390,000; AID 504339, 2011; further: potency means the concentration at half of the fitted maximal effect; on the % scale 0 is the no-effect control and ±100 the full control effect; nearly all actives have a fitted effect of over 50% in size
An asterisk follows results filed as active; [ ] = another dose, or the depositor's remark. The list is not random: actives were taken first. Their share in the collection is about 5.3%. Unless noted, the call rests on the fitted dose curve; in most records, active means well fitted inhibition curve with a large enough effect; inconclusive means small, poorly fitted or top-dose-only effect; inactive means no such curve, though single readings can be large or run the other way.

`Oc1cccc(/C=N/n2c(C3CCCCC3)n[nH]c2=S)c1` gave HP1b binding inh -20%, Six1-Eya2 blk -8, BAZ2B inh -24%, CtBP-E1A inh -6 and JMJD2A Tudor 32µM*.
`COc1ccc(CCNS(=O)(=O)c2ccc(N3CCCCS3(=O)=O)cc2)cc1` gave HP1b binding inh 57%, BAZ2B inh 13%, TDP1 block 4% and JMJD2A Tudor -14%.
For COc1ccc(N=C2NC(=O)/C(=C\C=C\c3ccccc3)S2)cc1 the results were HP1b binding inh 7%, Six1-Eya2 blk -12, BAZ2B inh -2%, TDP1 block 0%, CtBP-E1A inh -6 and JMJD2A Tudor -19%.
For COc1ccccc1/C=C\C(=O)NCC(=O)N/N=C/c1ccc(O)cc1O the results were HP1b binding inh 12%, Six1-Eya2 blk -80*, BAZ2B inh -19%, CtBP-E1A inh -74* and JMJD2A Tudor -32%.
For CC(=C/c1ccccc1)/C=N/NC(=O)c1cnccn1 the results were HP1b binding inh 22%, Six1-Eya2 blk 4, BAZ2B inh 6%, TDP1 block 1%, CtBP-E1A inh -1 and JMJD2A Tudor -6%.
Screening O=C(C1CCCN(S(=O)(=O)c2ccc(F)cc2)C1)N1CCOCC1 (stereo not drawn) returned HP1b binding inh 16%[57 µM], Six1-Eya2 blk -8, CtBP-E1A inh -7 and JMJD2A Tudor -18%.
For Cc1cc(O)c(C(C)C)cc1NC(=O)Nc1cc(Cl)ccc1Cl the results were HP1b binding inh inconclusive, Six1-Eya2 blk 3, CtBP-E1A inh 7 and JMJD2A Tudor 45µM*.
COc1ccc(NC(=O)c2cc(C)nc3c2c(C)nn3-c2ccc(C)cc2)cc1OC was read as HP1b binding inh -5%, BAZ2B inh 4%[57.1 µM], TDP1 block 5% and JMJD2A Tudor -18%.
For COc1cccc(/C=C/C2=CC3(C)CC2(C)C(c2cccc(OC)c2)CC3=O)c1 (stereo not drawn) the results were TDP1 block 8%[21 µM].
For O=S(=O)(c1ccc(-c2cc(C(F)(F)F)on2)s1)N1CCN(c2cccc(Cl)c2)CC1 the results were HP1b binding inh 38%, BAZ2B inh 2%, TDP1 block 5% and JMJD2A Tudor -1%.
`COc1ccc2nc3cc(Cl)ccc3c(Nc3cc(C(C)C)c(O)cc3C)c2c1` gave HP1b binding inh -33%, Six1-Eya2 blk -25, BAZ2B inh inconclusive, TDP1 block 9%, CtBP-E1A inh -29 and JMJD2A Tudor inconclusive.
Cc1ccc2oc(-c3cc(NC(=O)c4ccc5c(c4)OCCO5)cc(C)c3O)nc2c1 was read as HP1b binding inh 25%, BAZ2B inh -16%, TDP1 block 3% and JMJD2A Tudor -9%.
For Cc1ccc2cccc(S(=O)(=O)Nc3ccc4c(c3)OCO4)c2n1 the results were HP1b binding inh 20%, Six1-Eya2 blk -8, BAZ2B inh 50µM*, TDP1 block 4%, CtBP-E1A inh 2 and JMJD2A Tudor inconclusive.
Screening O=C(c1ccccc1)N1CCN(Cc2c[nH]c3ccccc23)CC1 returned HP1b binding inh 48%, Six1-Eya2 blk -4, BAZ2B inh 2%, TDP1 block 2%, CtBP-E1A inh -8 and JMJD2A Tudor -8%.
`Cc1nc(SCC(=O)O)c(C#N)c2c1CCCC2` gave HP1b binding inh 12%, Six1-Eya2 blk -1, BAZ2B inh 79µM*, TDP1 block 10µM* and JMJD2A Tudor inconclusive.
Screening CCOC(=O)c1ccccc1NC(=O)c1ccc2nccnc2c1 returned HP1b binding inh -11%, Six1-Eya2 blk -8, TDP1 block -11%, CtBP-E1A inh -6 and JMJD2A Tudor 50µM*.
Screening COc1ccc(-c2nc(C#N)c(N3CCCCCC3)o2)cc1 returned HP1b binding inh -28%, Six1-Eya2 blk -26, BAZ2B inh 28µM*, TDP1 block -6%, CtBP-E1A inh 51 and JMJD2A Tudor inconclusive.
For CC1(C)OC(=O)C2(Cc3ccc(Br)cc3N3CCCCC32)C(=O)O1 (stereo not drawn) the results were HP1b binding inh 5%, TDP1 block 7% and JMJD2A Tudor 56µM*.
For CCCS(=O)(=O)Nc1cc(-c2cn3ccc(C)cc3n2)ccc1C the results were HP1b binding inh 43%, BAZ2B inh -2%, TDP1 block 7% and JMJD2A Tudor -30%.
Screening Clc1ccc(CN2CCN(c3ncccn3)CC2)cc1Cl returned HP1b binding inh -24%, Six1-Eya2 blk -1, BAZ2B inh 79µM*, CtBP-E1A inh 3 and JMJD2A Tudor 13µM*.
Screening O=C1OC(c2ccccc2)(c2ccccc2)N2CCN(C(=O)NCc3ccc(F)cc3)CC12 (stereo not drawn) returned TDP1 block 0% and JMJD2A Tudor -15%.
Screening CCC1CCCCN1S(=O)(=O)c1ccc(NC(=O)c2nc(SC)ncc2Cl)cc1 (stereo not drawn) returned HP1b binding inh 24%, BAZ2B inh -18%, TDP1 block 5% and JMJD2A Tudor -17%.
Cc1ccc(C2=N/C(=C\c3cccs3)C(=O)N2Nc2ccccc2)cc1 was read as HP1b binding inh inconclusive, Six1-Eya2 blk -23, BAZ2B inh 35µM*, TDP1 block 10%, CtBP-E1A inh -17 and JMJD2A Tudor inconclusive.
For O=C(NC1CC1)C1Nc2ccc(OC(F)(F)F)cc2C2C=CCC12 (stereo not drawn) the results were HP1b binding inh 38%, Six1-Eya2 blk 6, CtBP-E1A inh 3 and JMJD2A Tudor -17%.
`Cc1ccc(S(=O)(=O)Nc2ccc3cn[nH]c3c2)cc1` gave HP1b binding inh 32%, Six1-Eya2 blk 2, BAZ2B inh 8%, TDP1 block 1% and JMJD2A Tudor -12%.
Screening CCOC(=O)c1cc2c(=Cc3ccc(N(C)C)cc3)c3ccccc3n2[n+]1C returned HP1b binding inh 50µM*, Six1-Eya2 blk -69*, CtBP-E1A inh 0 and JMJD2A Tudor 25µM*.

Screens from PubChem.
